The text below walks through data of PubChem BioAssay (NCI).

Molecules are shown by their SMILES. About 79,000 compounds went through this panel and 15% of them were active in at least one assay; those are over-represented in the sample as a whole. Activity calls are given as the source filed them. No stated cut-off is given here; in the data, active means growth inhibition above about 70%; inactive means the rest.

The assay is described as follows: NCI Yeast Anticancer Drug Screen. Data for the rad50 strain (AID 155).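 Further: 0% = growth of vehicle-only cultures of the same strain.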 As to conditions: S. cerevisiae rad50 strain growth inhibition; at 50.0 µM; stronger effect = higher value. In outline:
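Genetically altered yeast (DNA repair pathway); compound treatment; growth inhibition vs vehicle ctrl.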
Consider `O=[N+]([O-])c1ccc(Oc2ccc(S(=O)(=O)O)cc2)cc1`, for which the growth inhibition is 13.8% (inactive).

For the compound `COc1ccc(NC(=S)NN)cc1`, the growth inhibition is 2.95% (inactive).

For the compound `O=S(=O)([N-]c1nc2ccccc2nc1-[n+]1ccccc1)c1ccccc1`, the growth inhibition is 14% (inactive).

Consider `ClCCOCc1ccc(Cl)cc1Cl`, for which the growth inhibition is 24.6% (inactive).

Regarding `Cc1ccc(Nc2nc(NS(=O)(=O)c3cc(C)c(Cl)cc3S)n(C)n2)cc1`, the growth inhibition was -15.1% (inactive).

On to `CC(c1ccccc1)/[N+]([O-])=C/c1ccccc1` (configuration not stated), for which the growth inhibition is -31.7% (inactive).

Turning to `COCCOC(=O)c1ccccc1O`, the growth inhibition is 5.45% (inactive).

As to `COCn1c(C)c(C)c2c(=O)oc(=O)[nH]c21`, the growth inhibition was -23.2% (inactive).

As for `C=CCC(OC(C)=O)c1cccc(OC)c1OC` (configuration not stated), the growth inhibition was 3.7% (inactive).

Consider `c1ccc(CN2COc3c(ccc4c5c(ccc34)CN(Cc3ccccc3)CO5)C2)cc1`, for which the growth inhibition was 5% (inactive).

In the case of `Cc1ccc(NC(=O)/C(Cc2nc3ccc([N+](=O)[O-])cc3[nH]c2=O)=N\NC(=O)C[n+]2ccccc2)c(C)c1`, the growth inhibition was -7.5% (inactive).

As for `Nc1ccc(C(=O)N/N=C/C=C/c2ccccc2)cc1`, the growth inhibition is 0.6% (inactive).

For the compound `COC1OC2COC(c3ccccc3)OC2C(OC(=O)c2ccc([N+](=O)[O-])cc2)C1OS(=O)(=O)c1ccc(C)cc1` (configuration not stated), the growth inhibition was 39.6% (inactive).

Take `C1CCC2(CC1)OCCO2`: the growth inhibition is -0.75% (inactive).

In the case of `C/C(=N\NC(N)=S)c1cc(C)c(C)cc1C`, the growth inhibition is 34.3% (inactive).

For the compound `Cc1ccc(Nc2ccc(Nc3ccc(C)cc3)c3c2C(=O)c2ccccc2C3=O)cc1`, the growth inhibition was -1.05% (inactive).

Turning to `O=C1C=C(CCC2=CC(=O)c3ccccc3C2=O)C(=O)c2ccccc21`, the growth inhibition is 4.65% (inactive).

Consider `CC(=O)c1sc2c(c1OC(=O)c1cccs1)c(=O)n(-c1ccccc1)c(=S)n2-c1ccccc1`, for which the growth inhibition is 22.2% (inactive).

On to `c1ccc(-c2cnn3c(-c4ccccc4)cnnc23)cc1`, for which the growth inhibition is -1.65% (inactive).

On to `CC(C)NCC(C)(C)[N+](=O)[O-]`, for which the growth inhibition is 5.05% (inactive).

For the compound `O=[N+]([O-])c1ccc(N=C/C=C/Nc2ccc([N+](=O)[O-])cc2)cc1`, the growth inhibition was 5% (inactive).

Take `Cc1cc2c(cc1C)C(=O)c1ccccc1C2=O`: the growth inhibition is -29.3% (inactive).

With `O=C(c1nc2ccc([N+](=O)[O-])cc2[nH]c1=O)C(O)c1ccc([N+](=O)[O-])cc1` (configuration not stated), the growth inhibition is -1.9% (inactive).

In the case of `O=C(/C=C/c1ccc2c(c1)OCO2)NCc1ccco1`, the growth inhibition was 53.5% (inactive).

In the case of `CC1=CC(=O)N2CCN=C2S1`, the growth inhibition was -7.05% (inactive).

`CCOc1ccc(/C(Cl)=C(\C=O)c2ccc(OC)c(OC)c2)cc1OCC`: the growth inhibition is -0.1% (inactive).

Regarding `COC(=O)[C@@]1(NC(=O)C(CC(=O)OC(C)(C)C)NC(=O)OC(C)(C)C)C[C@H]1C` (some centres not stated), the growth inhibition is -48.8% (inactive).
